# Laboratory results: PubChem BioAssay (NCATS)
# Where “and” joins values, the source holds several entries; their conditions need not be identical. Equal values may be shown once. Inconclusive results are not listed. Entries that show only a call come without a potency. Some compounds were tested as several samples or in several runs, with calls that do not always agree. Calls of active or inactive are those of the source. Calls follow the shape of the dose curve; as a rule, active = well fitted curve in the direction sought with a large enough effect; inconclusive = small, poorly fitted or top-dose-only effect, or another doubt; inactive = no such curve, though single readings can be large; an effect the other way counts as inactive or inconclusive.
# What was measured:
# [1] = test system: HaCat; assay: Cytotoxic Profiling of Annotated Libraries Using Quantitative High-Throughput Screening (AID 1296008); conditions: Five cell lines viability, CellTiter-Glo ATP luminescence, 48-72 h; max response: stronger effect = lower value; also: nearly all actives have a fitted effect of over 60% in size
# Method in brief: (§1)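 Cells exposed to compounds for 48 or 72 hr at 37 degrees Celsius. Viability read as ATP-coupled luminescence with CellTiter-Glo after 10 min at room temperature.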
# [2] = test system: KB-3-1; assay: as above; conditions: Five cell lines viability, CellTiter-Glo ATP luminescence, 48-72 h; max response: stronger effect = lower value
# Method in brief: as §1
# [3] = test system: NIH3T3; assay: as above; conditions: Five cell lines viability, CellTiter-Glo ATP luminescence, 48-72 h; max response: stronger effect = lower value
# Method in brief: as §1
# [4] = test system: HACAT; assay: qHTS assay to identify novel small-molecules to repurpose for Merkel cell carcinoma treatment (AID 1296009); conditions: MCC and control cell lines, CellTiter-Glo viability, 72 h; at 44.8 µM (top of the series) unless noted; also: nearly all actives have a fitted effect of over 60% in size
# Method in brief: (§2)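 CellTiter-Glo luminescence after 72 hr compound exposure at 37 degree celsius gave cell viability. Libraries NPC and MIPE were run as 8- and 11-point dose responses; RLUs normalized to DMSO (negative) and no-cell (cytotoxicity) controls.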
# [5] = test system: HEK293T; assay: as above; conditions: MCC and control cell lines, CellTiter-Glo viability, 72 h; at 44.8 µM (top of the series) unless noted
# Method in brief: as §2
# [6] = test system: MCC-13; assay: as above; conditions: MCC and control cell lines, CellTiter-Glo viability, 72 h; series mostly up to 46 µM
# Method in brief: as §2
# [7] = test system: MCC-26; assay: as above; conditions: MCC and control cell lines, CellTiter-Glo viability, 72 h; series mostly up to 46 µM
# Method in brief: as §2
# [8] = test system: MKL-1; assay: as above; conditions: MCC and control cell lines, CellTiter-Glo viability, 72 h; series mostly up to 46 µM
# Method in brief: as §2
# [9] = test system: MKL-2; assay: as above; conditions: MCC and control cell lines, CellTiter-Glo viability, 72 h; series mostly up to 46 µM
# Method in brief: as §2
# [10] = test system: UISO; assay: as above; conditions: MCC and control cell lines, CellTiter-Glo viability, 72 h; series mostly up to 46 µM
# Method in brief: as §2
# [11] = test system: WaGa; assay: as above; conditions: MCC and control cell lines, CellTiter-Glo viability, 72 h; series mostly up to 46 µM
# Method in brief: as §2
# [12] = test system: C33A; assay: Primary qHTS to identify gynecologic anti-cancer compounds using libraries of approved drugs and bioactive compounds (AID 1345084); conditions: Gynecologic cancer cell panel viability, ATPlite luminescence, 48 h; series mostly up to 57.5 µM; also: nearly all actives have a fitted effect of over 55% in size
# Method in brief: (§3)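 Cells, 1,000 per well, plated 16 h, then exposed 48 h at 37 C to compounds. Viability by ATPlite luminescence after 15 min at room temperature.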
# [13] = test system: CAOV3; assay: as above; conditions: Gynecologic cancer cell panel viability, ATPlite luminescence, 48 h; series mostly up to 57.5 µM
# Method in brief: as §3
# [14] = test system: CASKI; assay: as above; conditions: Gynecologic cancer cell panel viability, ATPlite luminescence, 48 h; series mostly up to 57.5 µM
# Method in brief: as §3
# [15] = test system: Es-2; assay: as above; conditions: Gynecologic cancer cell panel viability, ATPlite luminescence, 48 h; series mostly up to 57.5 µM
# Method in brief: as §3
# [16] = test system: HeLa; assay: as above; conditions: Gynecologic cancer cell panel viability, ATPlite luminescence, 48 h; series mostly up to 57.5 µM
# Method in brief: as §3
# [17] = test system: Hek293T; assay: as above; conditions: Gynecologic cancer cell panel viability, ATPlite luminescence, 48 h, control line for the selectivity index; series mostly up to 57.5 µM
# Method in brief: as §3
# [18] = test system: JEG-3; assay: as above; conditions: Gynecologic cancer cell panel viability, ATPlite luminescence, 48 h; series mostly up to 57.5 µM
# Method in brief: as §3
# [19] = test system: OV90; assay: as above; conditions: Gynecologic cancer cell panel viability, ATPlite luminescence, 48 h; series mostly up to 57.5 µM
# Method in brief: as §3
# [20] = test system: NIH3T3; assay: qHTS assay to identify novel small-molecules to repurpose for Merkel cell carcinoma treatment (AID 1296009); conditions: MCC and control cell lines, CellTiter-Glo viability, 72 h; at 44.8 µM (top of the series) unless noted; also: nearly all actives have a fitted effect of over 60% in size
# Method in brief: as §2
# Potency is read from the fitted curve at half-maximal effect.
smiles,measurement,setting,value
COc1ncnc(NS(=O)(=O)c2ccc(N)cc2)c1OC,max response,[1],-20.7% (inactive)
same,outcome,[1],inactive
same,max response,[2],-15% (inactive) and 8.7% (inactive)
same,Potency,[3],16.6 µM (active)
same,max response,[3],-17.7% (inactive)
same,outcome,[4],inactive
same,outcome,[5],inactive
same,Potency,[6],inactive
same,Potency,[7],inactive
same,Potency,[8],inactive
same,Potency,[9],inactive
same,Potency,[10],inactive
same,Potency,[11],inactive
same,Potency,[12],inactive
same,Potency,[13],inactive
same,Potency,[14],inactive
same,Potency,[15],inactive
same,Potency,[16],inactive
same,Potency,[17],inactive
same,Potency,[18],inactive
same,Potency,[19],inactive
COc1ccc(C(=O)CC(=O)c2ccc(C(C)(C)C)cc2)cc1,max response,[1],-14.4% (inactive)
same,outcome,[1],inactive
same,max response,[2],-7.03% (inactive) and 3.76% (inactive)
same,max response,[3],-3.73% (inactive) and 2.63% (inactive)
same,outcome,[4],inactive
same,outcome,[5],inactive
same,Potency,[6],inactive
same,Potency,[7],inactive
same,Potency,[8],inactive and 1.05 µM (active)
same,Potency,[9],0.935 µM (active)
same,Potency,[10],inactive and 11.8 µM (active)
same,Potency,[11],inactive
same,Potency,[12],inactive
same,Potency,[13],inactive
same,Potency,[14],inactive
same,Potency,[15],inactive
same,Potency,[16],inactive
same,Potency,[17],inactive
same,Potency,[18],inactive
same,Potency,[19],inactive
CCC(=O)O[C@]1(C(=O)SCF)[C@H](C)C[C@H]2[C@@H]3C[C@H](F)C4=CC(=O)C=C[C@]4(C)[C@@]3(F)[C@@H](O)C[C@@]21C,max response,[1],0.77% (inactive)
same,outcome,[1],inactive
same,max response,[2],26.7% (inactive)
same,outcome,[2],inactive
same,max response,[3],1.81% (inactive) and -2.44% (inactive)
same,outcome,[4],inactive
same,Potency,[6],inactive
same,Potency,[8],inactive
same,Potency,[9],inactive
same,Potency,[10],inactive
same,Potency,[11],inactive
same,Potency,[12],inactive
same,Potency,[14],inactive
same,Potency,[15],inactive
same,Potency,[16],inactive
same,Potency,[17],inactive
same,Potency,[18],inactive
same,Potency,[19],inactive
COc1cc2c(Nc3ccc(Br)cc3F)ncnc2cc1OCC1CCN(C)CC1,Potency,[1],7.31 µM (active)
same,max response,[1],0.174% (inactive)
same,max response,[2],-19.6% (inactive)
same,Potency,[3],5.9 µM (active) and 5.17 µM (active)
same,outcome,[3],inactive
same,Potency,[6],23.5 µM (active) and inactive
same,Potency,[7],inactive
same,Potency,[8],inactive
same,Potency,[9],inactive
same,outcome,[20],inactive
same,Potency,[10],20.9 µM (active) and inactive
same,Potency,[11],inactive
same,Potency,[12],inactive and 22.4 µM (active)
same,Potency,[13],inactive
same,Potency,[14],inactive
same,Potency,[15],inactive
same,Potency,[16],inactive
same,Potency,[17],inactive
same,Potency,[18],inactive and 28.2 µM (active)
same,Potency,[19],inactive
CC(C(=O)O)c1ccc2c(c1)CC(=O)c1ccccc1S2 (stereo not given),max response,[1],-2.2% (inactive) and 1.58% (inactive)
same,outcome,[1],inactive
same,max response,[2],-3.77% (inactive)
same,outcome,[2],inactive
same,max response,[3],4.16% (inactive) and -0.0725% (inactive)
same,outcome,[3],inactive
same,outcome,[4],inactive
same,Potency,[6],inactive
same,Potency,[7],inactive
same,Potency,[8],inactive
same,Potency,[9],inactive
same,outcome,[20],inactive
same,Potency,[10],inactive
same,Potency,[11],inactive
same,Potency,[12],inactive
same,Potency,[13],inactive
same,Potency,[14],inactive
same,Potency,[15],inactive
same,Potency,[17],inactive
same,Potency,[18],inactive
same,Potency,[19],inactive
CNS(=O)(=O)CCc1ccc2[nH]cc(C3CCN(C)CC3)c2c1,max response,[1],0.93% (inactive)
same,outcome,[1],inactive
same,max response,[2],-19.4% (inactive) and 0.237% (inactive)
same,outcome,[2],inactive
same,max response,[3],0.12% (inactive)
same,outcome,[3],inactive
same,outcome,[4],inactive
same,outcome,[5],inactive
same,Potency,[6],inactive
same,Potency,[8],inactive
same,Potency,[9],inactive
same,outcome,[20],inactive
same,Potency,[10],inactive
same,Potency,[11],inactive
same,Potency,[12],inactive
same,Potency,[13],inactive
same,Potency,[14],inactive
same,Potency,[15],inactive
same,Potency,[16],inactive
same,Potency,[17],inactive
same,Potency,[18],inactive
same,Potency,[19],inactive
CNNCc1ccc(C(=O)NC(C)C)cc1,max response,[1],-9.48% (inactive)
same,outcome,[1],inactive
same,max response,[2],-11.6% (inactive)
same,outcome,[2],inactive
same,max response,[3],-4.42% (inactive)
same,outcome,[3],inactive
same,outcome,[4],inactive
same,outcome,[5],inactive
same,Potency,[6],inactive
same,Potency,[7],inactive
same,Potency,[8],inactive
same,Potency,[9],inactive
same,outcome,[20],inactive
same,Potency,[10],inactive
same,Potency,[11],inactive
same,Potency,[12],inactive
same,Potency,[13],inactive
same,Potency,[14],inactive
same,Potency,[15],inactive
same,Potency,[17],inactive
same,Potency,[18],inactive
same,Potency,[19],inactive
CCc1cc(C(N)=S)ccn1,max response,[1],-10.8% (inactive)
same,outcome,[1],inactive
same,max response,[2],-6.3% (inactive) and 8.73% (inactive)
same,max response,[3],-2.49% (inactive)
same,outcome,[3],inactive
same,outcome,[4],inactive
same,outcome,[5],inactive
same,Potency,[6],inactive
same,Potency,[8],inactive
same,Potency,[9],inactive
same,outcome,[20],inactive
same,Potency,[10],inactive
same,Potency,[11],inactive
same,Potency,[13],inactive
same,Potency,[14],inactive
same,Potency,[15],inactive
same,Potency,[16],inactive
same,Potency,[17],inactive
same,Potency,[19],inactive
COCCCOc1cc(C[C@@H](C[C@H](N)[C@@H](O)C[C@H](C(=O)NCC(C)(C)C(N)=O)C(C)C)C(C)C)ccc1OC,max response,[1],0.78% (inactive)
same,outcome,[1],inactive
same,max response,[2],-10.1% (inactive) and 2.39% (inactive)
same,max response,[3],-0.804% (inactive)
same,outcome,[3],inactive
same,outcome,[4],inactive
same,outcome,[5],inactive
same,Potency,[6],inactive
same,Potency,[7],inactive
same,Potency,[8],inactive
same,Potency,[9],inactive
same,outcome,[20],inactive
same,Potency,[10],inactive
same,Potency,[11],inactive
same,Potency,[12],inactive
same,Potency,[13],inactive
same,Potency,[14],inactive
same,Potency,[15],inactive
same,Potency,[16],inactive
same,Potency,[17],inactive
same,Potency,[18],inactive
same,Potency,[19],inactive
